Potency data for 40 compounds are collected here from PubChem BioAssay (Tox21).

Several values for one entry are separate records, joined by “and”; a condition that tells them apart may be missing. Identical values can stand only once. Inconclusive results are not listed. A call without a number means that no potency is given here. More than one record can exist for a structure, and the calls need not agree. Activity calls are given as the source filed them. The call rests on the fitted dose curve.
Potency means the concentration at half of the fitted maximal effect.

A short description of this assay: qHTS assay to identify small molecule antagonists of the sonic hedgehog signaling (Shh) pathway (AID 1259369). Further: nearly all actives have a fitted effect of over 45% in size. The following applies: NIH/3T3 Gli1-Luc reporter, Shh antagonist, luminescence 24 h; series mostly up to 92.4 µM. The text has this:
U.S. Tox21 Program National Center for Advancing Translational Sciences [NCATS] NIH Chemical Genomics Center [NCGC] U.S. Environmental Protection Agency [EPA] National Institutes of Environmental Health Sciences [NIEHS] National Toxicology Program [NTP] U.S. Food and Drug Administration [FDA] Tox21 Assay Overview: The sonic hedgehog (Shh) pathway is essential for normal embryonic development. Dysregulation of the Shh pathway can cause severe developmental defects in organs. Therefore chemicals that interfere with the pathway are potential developmental toxicants. A cell line designated 3T3Gli1-Luc (DMB/OARSA/CFSAN/FDA, Laurel, MD), a NIH/3T3 derived clone containing stably integrated Gli1-Luc reporter is used to detect chemical interference of the Shh pathway, by changes in the expression of the firefly Luc gene under the control of the Gli1 transcriptional response element. This cell line was used to screen Tox21 libraries for identifying and prioritizing the potential developmental toxicants that interfere Shh pathway. Conditioned medium-stimulated mode was used to screen for chemicals inhibiting Shh signaling.
Tox21 Assay Protocol Summary: 3T3 Gli1-Luc cells were dispensed at 2,000 per well in 5uL of culture medium into white solid bottom 1536-well plates (Greiner Bio-One, Monroe, NC) using a Multidrop Combi (Thermo Scientific, Waltham, MA) dispenser. The assay plates were incubated at 37 C and 5% CO2 for 4hr, and then 23nL of compounds dissolved in DMSO and positive control were transferred using a Pintool station (Wako, San Diego, CA). The compound transfer was followed by the addition of 1ul conditioned medium or assay buffer using two separate tips of Flying Reagent Dispenser (FRD, Aurora Discovery, San Diego, CA). The assay plates were incubated at 37C and 5% CO2 for 24hr. For luciferase read, 4uL of Amplite Luciferase reporter gene assay reagent (AAT Bioquest, Inc. Sunnyvale, CA) was added to each well of the assay plates using FRD and incubated at room temperature for 30min. The luminescence signal was measured using a ViewLux plate reader (Perkin Elmer, Shelton, CT).
Background: In qHTS, concentration-response curves come from the screen itself.
`CN=C=S`: the Potency was 2.19 µM (active).

In the case of `CON(C)C(=O)Nc1ccc(Cl)c(Cl)c1`, the Potency entry is “inactive”.

As to `Nc1ccc(Br)cc1`, the Potency is 43.2 µM (active) and inactive.

Consider `C=CC(N)=O`, for which the Potency result is “inactive”.

Take `CN(N=O)c1ccccc1`: the Potency result is “inactive”.

As for `CC(C)(Cl)Cl`, the Potency result is “inactive”.

`CCCCCCCCCl`: the Potency result is “inactive”.

For `O=[N+]([O-])c1ccc([As](=O)(O)O)cc1`, the Potency result is “inactive”.

Turning to `C#CC(C)(C)NC(=O)c1cc(Cl)cc(Cl)c1`, the Potency result was “inactive”.

As to `CC1C=[C-]C=C1.[C-]#[O+].[C-]#[O+].[C-]#[O+].[Mn]`, the Potency result is “inactive”.

As to `CN(C)[C@@H]1C(=O)C(C(N)=O)=C(O)[C@@]2(O)C(=O)C3=C(O)c4c(O)cccc4[C@@](C)(O)[C@H]3C[C@@H]12`, the Potency entry is “inactive”.

For the compound `c1ccc2c(c1)oc1ccccc12`, the Potency entry was “inactive”.

In the case of `CCOC(=O)c1ccccc1C(=O)OCC`, the Potency entry is “inactive”.

Consider `Cn1cc(-c2ccccc2)c(=O)c(-c2cccc(C(F)(F)F)c2)c1`, for which the Potency result is “inactive”.

`CC(C)C1(C)N=C(c2nc3ccccc3cc2C(=O)O)NC1=O` (stereo not given): the Potency result was “inactive”.

As to `CCN(CC)c1ccccc1`, the Potency entry was “inactive”.

`Oc1ccccc1Cl`: the Potency result is “inactive”.

As to `CC(C)(C)OOC(C)(C)C`, the Potency entry was “inactive”.

With `CCNc1nc(NC(C)(C)C)nc(SC)n1`, the Potency was 1.7 µM (active) and 6.11 µM (active).

As to `O=c1ccc(=O)[nH][nH]1`, the Potency entry is “inactive”.

In the case of `O=c1[nH]c2ccccc2c(=O)o1`, the Potency result was “inactive”.

For the compound `CC(C#N)CCC#N` (stereo not given), the Potency entry was “inactive”.

On to `O=[N+]([O-])c1ccccc1`, for which the Potency result was “inactive”.

On to `O=C1CCCN1`, for which the Potency result is “inactive”.

In the case of `CCCN(CCC)c1c([N+](=O)[O-])cc(C(F)(F)F)cc1[N+](=O)[O-]`, the Potency result is “inactive”.

Take `Clc1ccc(Cl)cc1`: the Potency is 385 nM (active) and inactive.

Consider `Clc1ccccc1Cl`, for which the Potency entry is “inactive”.

As to `OC(O)C(Cl)(Cl)Cl`, the Potency result was “inactive”.

For `[N-]=[N+]=[N-]`, the Potency result is “inactive”.

Consider `CC(C)NC(=O)N1CC(=O)N(c2cc(Cl)cc(Cl)c2)C1=O`, for which the Potency is 10.9 µM (active).

`c1ccc(-c2ccccc2)cc1`: the Potency entry was “inactive”.

Turning to `CC(Oc1ccc(Cl)cc1Cl)C(=O)O` (stereo not given), the Potency entry is “inactive”.

Turning to `CNC(=O)Oc1ccccc1OC(C)C`, the Potency entry was “inactive”.

With `CC(C)C#N`, the Potency result was “inactive”.

On to `Cc1cc(-c2cc(C)c(N)c(C)c2)cc(C)c1N`, for which the Potency is 2.74 µM (active) and 21.3 µM (active).

Regarding `CCNc1nc(NC(C)C)nc(SC)n1`, the Potency entry was “inactive”.

Consider `COc1ccc2c3c1O[C@H]1[C@@H](O)C=C[C@H]4[C@@H](C2)N(C)CC[C@@]341`, for which the Potency is 2.69 µM (active).

As to `Cc1[nH]c(=O)n(C(C)(C)C)c(=O)c1Cl`, the Potency entry is “inactive”.

On to `Nc1ccccc1C(=O)O`, for which the Potency entry was “inactive”.

As for `Nc1ccc(Oc2ccc(N)cc2)cc1`, the Potency entry is “inactive”.
